Reference: PubChem BioAssay (EPA / NIEHS)
Inconclusive results are not listed. Activity calls are given as the source filed them. How the source made its calls: active means hit-call score of the fitted dose curve at least 0.9, where 1 is the maximum; inconclusive means response in the unintended direction; inactive means score below 0.9.

Columns and labels:
[1] = CCTE_Mundy_HCI_hN2_NOG_NeuriteCount: CCTE's Neurite Outgrowth Assay in human hN2 cells for Neurite Count, Mundy Lab (AID 2284219)
Procedure, shortened: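 In this morphology assay, hNP1-derived neurons received test chemical 2 h post-plating and were fixed two days later in warm paraformaldehyde/sucrose containing Hoechst 33342. Neurites, labelled by rabbit anti-βIII-tubulin (1:800) and Alexa Fluor-488 (1:500), were counted automatically.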

[2] = CCTE_Mundy_HCI_hN2_NOG_NeuriteLength: CCTE's Neurite Outgrowth Assay in human hN2 cells for Neurite Length, Mundy Lab (AID 2284220)
Procedure, shortened: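 Read-out is neurite length from high-content imaging of βIII-tubulin/Alexa Fluor-488-labelled neurons, referenced to DMSO controls.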

[3] = CCTE_Mundy_HCI_hN2_NOG_NeuronCount: CCTE's Neurite Outgrowth Assay in human hN2 cells for Neuron Count, Mundy Lab (AID 2284221)
Procedure, shortened: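 Read-out is the number of betaIII-tubulin-positive neurons imaged by automated high-content analysis, with DMSO as negative control.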

Row | Compound | outcome [1] | outcome [2] | AC50 [3]
1 | CNC(=O)CSP(=O)(OC)OC | inactive | inactive | –
2 | NC(=O)c1ccc(N)nc1 | inactive | inactive | 0.862 nM (active)
